Measured values taken from PubChem BioAssay (EPA / NIEHS).
Inconclusive results are not listed. Calls of active or inactive are those of the source. The calls were made as follows, unless noted: active = hit-call score of the fitted dose curve at least 0.9, where 1 is the maximum; inconclusive = response in the unintended direction; inactive = score below 0.9.

Legend:
[1] = STM_H9_OrnCyssISnorm_ratio: Stemina devTOX quickPredict H9 human embryonic stem cell (hESC)-based Assay for Ornithine (ORN):Cystine (CYSS) Ratio (AID 2283714)
Outline: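 Undifferentiated H9 hESCs were exposed to compound for 72h with media and chemical replaced every 24h. Final 24-h conditioned media were deproteinized and analysed by UPLC-HRMS. ORN and CYSS peak areas were normalized to C13 internal standards and the ratio taken versus 0.1% DMSO.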

[2] = read-out: solute carrier (SLC10A1), SLC10A1 (gene 6554); assay: LTEA_HepaRG_SLC10A1: Life Technologies and Expression Analysis (LTEA) Assay for solute carrier (SLC10A1) using HepaRG (AID 2283657; active = hit-call score of the fitted dose curve at least 0.9, where 1 is the maximum; inactive = score below 0.9); settings: mRNA level, 48 h; actives raise or lower the signal
Outline: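 Differentiated HepaRG cells were plated 48 h, then exposed in serum-free induction medium for 48 h to 8 concentrations (top 100 uM, half-log steps, 0.5% DMSO). SLC10A1 mRNA was quantified by qRT-PCR normalized to ACTB, GAPDH, POLR2A; bidirectional fit versus DMSO.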

[3] = read-out: matrix metalloproteinase-1 (MMP1), MMP1 (gene 4312); assay: LTEA_HepaRG_MMP1: Life Technologies and Expression Analysis (LTEA) Assay for matrix metalloproteinase-1 (MMP1) using HepaRG (AID 2283658; active = hit-call score of the fitted dose curve at least 0.9, where 1 is the maximum; inactive = score below 0.9); settings: mRNA level, 48 h; actives raise or lower the signal
Outline: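 Differentiated human HepaRG cells, 48 h post-plating in serum-free induction medium, were exposed 48 h to eight half-log concentrations topping at 100 uM in 0.5% DMSO, duplicate. MMP1 mRNA measured by Fluidigm TaqMan qRT-PCR, normalized to ACTB, GAPDH, POLR2A; bidirectional fits versus DMSO.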

[4] = Tanguay_ZF_120hpf_TR_legacy: (Legacy) Oregon State University Tanguay Lab 120 Hour Post-fertilization zebrafish Assay for Touch Response (AID 2283667)
Outline: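 Tropical 5D wild-type zebrafish embryos were exposed statically in sealed, foil-covered plates at 28C until 120 hpf, with 0.64% (vol/vol) final DMSO. Touch response was scored as present or absent; embryos that died were not scored.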

[5] = read-out: Cytochrome P450 (CYP24A1_1), CYP24A1 (gene 1591); assay: LTEA_HepaRG_CYP24A1_1: Life Technologies and Expression Analysis (LTEA) Assay for Cytochrome P450 (CYP24A1_1) using HepaRG (AID 2283671; active = hit-call score of the fitted dose curve at least 0.9, where 1 is the maximum; inactive = score below 0.9); settings: mRNA level, 48 h; actives raise or lower the signal
Protocol: LTEA_HepaRG is a cell based, multiplexed-readout assay that uses HepaRG, a human liver cell line, with measurements taken at 48 hours after chemical dosing on a 96-well plate.LTEA_HepaRG_CYP24A1_1 is one of 102 assay component(s) measured in the LTEA HepaRG cell culture assay. It is a marker of NR mediated metabolism.Data from the assay component LTEA_HepaRG_CYP24A1_1 was analyzed into 1 endpoint. This assay endpoint, LTEA_HepaRG_CYP24A1_1, was analyzed with bidirectional fitting relative to DMSO as the negative control and baseline of activity. Using a type of inducible reporter, measures of mRNA induction for gain or loss-of-signal activity can be used to understand regulation of transcription factor activity. To generalize the intended target to other relatable targets, this assay endpoint is annotated to the cyp intended target family, where the subfamily is xenobiotic metabolism.
A total of 1060 chemcials from the ToxCast library were tested in eight-point concentration-response experiments. Cell culture and cytotoxicity assays were conducted at Thermo Fisher Scientific's Custom Services facility (Madison, WI). […] Fluidigm's 96.96 Dynamic ArrayTM (Fluidigm, Amsterdam, the Netherlands) technology was used for gene expression analyses by quantitative reverse transcription polymerase chain reaction (qRT-PCR, performed by Quintiles/Expression Analysis, Durham, NC)89. […]

[6] = CEETOX_H295R_MTT_cell_viability: Viability Assessment in the CeeTox HT-H295R MTT Assay (AID 2283718; active = hit-call score of the fitted dose curve at least 0.9, where 1 is the maximum; inactive = score below 0.9)
Outline: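 H295R cells prestimulated 48 h with 10 uM forskolin, then exposed 48 h to test chemical (0.1% DMSO final). Viability by MTT (0.5 mg/ml, 4 h, 37 C), absorbance 570/650 nm; percent change versus DMSO, bidirectional fit.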

[7] = Tanguay_ZF_120hpf_NC_legacy: (Legacy) Oregon State University Tanguay Lab 120 Hour Post-fertilization zebrafish Assay for Notochord and Tail Malformation (AID 2283656)
Outline: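 Dechorionated 5D zebrafish, 1/well from 6 hpf; static exposure to 120 hpf, 28C, sealed, dark; final DMSO 0.64% v/v. NC scored binary (present/absent); dead embryos not scored. Fit vs DMSO baseline, gain direction.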

[8] = CCTE_Padilla_ZF_144hpf_TERATOSCORE: (Legacy) CCTE's 144 Hour Post-fertilization zebrafish Assay Teratoscore, Padilla Lab (AID 2283679; active = hit-call score of the fitted dose curve at least 0.9, where 1 is the maximum; inactive = score below 0.9;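 as to AC50: zebrafish embryos with chorions exposed by immersion from 6-8 hpf to 5 dpf with daily renewal; teratogenicity score from eye scoring of death hatching and malformations at 144 hpf; higher score means more developmental defects relative to DMSO baseline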)
Outline: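 Larvae scored by eye at 144 hpf for death, hatching and malformations after a day in clean Hanks'. Before that, daily-renewed exposure at 80 uM (0.4% DMSO, 26C) from roughly 6-8 hpf through 5 dpf, 4 embryos per chemical.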

[9] = STM_H9_OrnithineISnorm_perc: Stemina devTOX quickPredict H9 human embryonic stem cell (hESC)-based Assay for Ornithine (ORN) Metabolite Biomarker, Normalized (AID 2283712; active = hit-call score of the fitted dose curve at least 0.9, where 1 is the maximum; inactive = score below 0.9;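 also: ornithine released into spent medium during last day measured by mass spectrometry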)
Outline: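 Undifferentiated pluripotent H9 hESCs were exposed to compound for 72h, with media and compound replaced every 24h. Ornithine in final 24-h conditioned media was measured by UPLC-HRMS, normalized to 13C-labeled spike-in standard and to median 0.1% DMSO control.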

[10] = STM_H9_CystineISnorm_perc: Stemina devTOX quickPredict H9 human embryonic stem cell (hESC)-based Assay for Cystine (CYSS) Metabolite Biomarker, Normalized (AID 2283713; active = hit-call score of the fitted dose curve at least 0.9, where 1 is the maximum; inactive = score below 0.9)
Outline: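 Undifferentiated H9 hESCs were exposed to compound for 72h, with medium and compound replaced every 24h. Final-24h conditioned medium was deproteinized and analyzed by UPLC-HRMS. Cystine EIC area was normalized to spiked C13 standard and 0.1% DMSO median.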

O=[N+]([O-])c1ccc(Cl)c([N+](=O)[O-])c1
AC50 [1]: 13.2 µM (active)

Cc1cc(C)cc(C)c1
outcome [2]: inactive
outcome [3]: inactive
outcome [4]: inactive
outcome [5]: inactive
outcome [6]: inactive

OC(Cc1ccccc1Cl)(Cn1cncn1)C1(Cl)CC1 (stereo unspecified)
outcome [6]: inactive

CN(C)C(=S)S
AC50 [7]: 1.05 µM (active)
outcome [4]: inactive
AC50 [8]: 12.4 µM (active)
AC50 [9]: 66.3 µM (active)
AC50 [10]: 75.9 µM (active)
AC50 [1]: 71.7 µM (active)
outcome [6]: inactive

N#Cc1cccnc1
outcome [7]: inactive
outcome [4]: inactive

CCCCCCCCCCCCc1cccc(S(=O)(=O)O)c1
outcome [7]: inactive
outcome [4]: inactive
AC50 [8]: 53 µM (active)

Nc1ncn[nH]1
outcome [9]: inactive
outcome [10]: inactive
outcome [1]: inactive

Clc1cccc(Cl)c1Cl
outcome [7]: inactive
outcome [4]: inactive

O=C(N[C@H]1CN2CCC1CC2)c1ccc2c(c1)OCCO2
outcome [7]: inactive

O=C(O)C1(c2ccc3c(c2)OC[C@H](Cc2ccc(-c4ccccc4)cc2)[C@H]3O)CCCC1
outcome [4]: inactive
AC50 [8]: 13.5 µM (active)

COc1ccc(N)cc1
outcome [6]: inactive

N#CCCC(Br)(C#N)CBr (stereo unspecified)
AC50 [1]: 70.1 µM (active)

COc1ccccc1N
outcome [4]: inactive

CC(C)O.CC(C)O.OCCN(CCO)CCO.OCCN(CCO)CCO.[Ti]
outcome [7]: inactive
outcome [4]: inactive
outcome [8]: inactive
outcome [9]: inactive
AC50 [10]: 74.1 µM (active)
AC50 [1]: 72.4 µM (active)

N#CS
outcome [9]: inactive
outcome [10]: inactive

CC(C)(C)c1ccccc1O
outcome [7]: inactive
outcome [6]: inactive

Oc1c(Cl)cc(Cl)cc1Cl
outcome [7]: inactive
outcome [4]: inactive
AC50 [8]: 3.97 µM (active)

Oc1cc(Cl)c(Cl)cc1Cl
outcome [7]: inactive
outcome [4]: inactive
AC50 [8]: 5.5 µM (active)

OCCN(CCO)CCO
outcome [7]: inactive
AC50 [9]: 0.0236 µM (active)
outcome [10]: inactive
outcome [1]: inactive

CC(C)(COCC1CO1)COCC1CO1 (stereo unspecified)
outcome [6]: inactive
